Laboratory results as given in PubChem BioAssay (Tox21).
Inconclusive results are not listed. Entries that show only a call come without a potency. Calls of active or inactive are those of the source. Calls come from the whole dose curve; as a rule, active = well fitted cell-killing curve with a large enough effect in the repeat runs; inconclusive = weak or mixed curves, or effect the other way; inactive = flat fitted curve, though single readings scatter.

Experiments:
[1] = cAMP Responsive Elements (CRE) small molecule antagonists, cell-based qHTS assay: qHTS cell viability counter screen (AID 2060913); note: nearly all actives have a fitted effect of over 40% in size
Procedure, shortened: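 CRE-bla HEK293T cells (2,000/well, 18 h) given compound plus NKH477 0.25 uM final for 3 h at 37C; viability counter-screen by CellTiter-Glo luminescence in same wells after 30 min.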

[2] = cAMP Responsive Elements (CRE) small molecule agonists, cell-based qHTS assay: qHTS cell viability counter screen (AID 2060914); note: nearly all actives have a fitted effect of over 50% in size
Procedure, shortened: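 Cytotoxicity was measured as ATP luminescence (CellTiter-Glo, 30 min at room temperature) in the same wells as the CRE-bla FRET read-out. HEK293T CRE-bla cells had 3 h compound exposure at 37C/5% CO2.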
Potency is the fitted concentration of half-maximal effect.

SMILES	Potency [1]	Potency [2]
C/C(=C\c1ccc(C(=O)O)cc1)c1ccc2c(c1)C(C)(C)CCC2(C)C	inactive	inactive
Cc1cc(O)c(C(C)(C)C)cc1C(C)(C)C	43.3 µM (active)	48.6 µM (active)
CCC(C(=O)NC(N)=O)c1ccccc1 (stereo unspecified)	inactive	inactive
CCCCC[C@H](O)/C=C/[C@H]1[C@H](O)CC(=O)[C@@H]1C/C=C\CCCC(=O)O	inactive	inactive
CN(C)c1ccc(O)c2c1C[C@H]1C[C@H]3[C@H](N(C)C)C(=O)C(C(N)=O)=C(O)[C@@]3(O)C(=O)C1=C2O	inactive	inactive
C=CCOCC(O)CO (stereo unspecified)	inactive	inactive
CC[C@H](C)C(=O)O[C@H]1C[C@@H](C)C=C2C=C[C@H](C)[C@H](CC[C@@H]3C[C@@H](O)CC(=O)O3)[C@H]21	inactive	inactive
CC(C)(CO)COC(=O)C(C)(C)CO	inactive	inactive
COC(=O)Nc1nc2ccc(Sc3ccccc3)cc2[nH]1	inactive	inactive
CCCCCCCCCCCCCCC	inactive	inactive
Cc1c(OCC(F)(F)F)ccnc1CS(=O)c1nc2ccccc2[nH]1 (stereo unspecified)	inactive	inactive
Nc1c2ccccc2nc2ccccc12	inactive	inactive
N#CCCN(CCO)CCO	inactive	inactive
Cc1ccnc2ccccc12	inactive	inactive
CCCCN(CCCC)CC(O)c1cc(Cl)cc2c1-c1ccc(Cl)cc1/C2=C/c1ccc(Cl)cc1 (stereo unspecified)	inactive	inactive
C1CCOC1	inactive	inactive
O=c1cccc[nH]1	inactive	inactive
CCCCC(CC)COC(=O)/C=C\C(=O)OCC(CC)CCCC (stereo unspecified)	inactive	inactive
